This is part of a sample that, as a whole, favours compounds with a hit. Of some 79,000 tested, about 15% had one in any assay. Values without a mark were called inactive. Active and inactive are the calls of the source. Rule as the data show it: active = growth inhibition above about 70%; inactive = the rest.
Assay: NCI Yeast Anticancer Drug Screen. Data for the bub3 strain (AID 167)
Settings: S. cerevisiae bub3 mutant strain, at 50.0 µM, active compounds read high
Outline: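 Whole-cell yeast assay. The mutant strain was incubated with compounds, and growth inhibition was determined by comparison with vehicle-treated cells.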

Structure (SMILES)	growth inhibition
CC1(C(Cl)Cl)C=CC(=O)c2ccccc21 (stereo not given)	12.3%
NC(C(F)(F)F)(C(F)(F)F)P(=O)(Cc1ccccc1)Cc1ccccc1	-23.1%
COC1CCC(C(C)(C)C)CC1 (stereo not given)	5.85%
O=C(NCCc1c(-c2ccccc2)[nH]c2ccccc12)C1CCCCC1	30.9%
CCCCC1CCC2CCCCC2C1 (stereo not given)	-11.2%
Cc1cc(=O)n2[nH]nnc2n1	12.5%
COC(=O)CNC(=O)C(Cc1ccccc1)NC(=O)OCc1ccccc1 (stereo not given)	15.8%
C=CCSc1ccc(Cl)cc1[N+](=O)[O-]	4%
N#CC1(OC2OC(CO)C(O)C(O)C2O)C=CCC1 (stereo not given)	-12.9%
Brc1cc2ccccc2nc1-c1ccccc1	5.05%
CN(C)NC(=O)Nc1cccc2ccccc12	-26.9%
COC(=O)C(CC(=O)Nc1ccc(Cl)c(Cl)c1)C(=O)C(=O)NC1C2CC3CC(C2)CC1C3 (stereo not given)	-8.65%
CCOC(=O)C1C(C)C2(C#N)C(=N)OC1(C)C2(C#N)C#N (stereo not given)	-22.4%
S=c1sc2c(Cl)nc(Cl)nc2n1-c1ccccc1	9.65%
COc1ccc(C=Nc2ccc(O)cc2)cc1	-22.6%
COc1cc(C(O)CCBr)c(OC)cc1C (stereo not given)	-1.4%
COc1ccc(/C=N/N=C/c2ccc(OC)cc2)cc1	-19.8%
CCCCCCCCOC(=O)c1cc([N+](=O)[O-])c(Sc2ncnc3nc[nH]c23)c([N+](=O)[O-])c1	16.1%
CN1CCN(C(=O)NC2CCCCC2)CC1	-8.4%
O=CC1=CCC2c3[nH]c4ccccc4c3CCN2C1 (stereo not given)	28.2%

Structure (SMILES)	growth inhibition
C=C1C(=O)OC2C1C(OC(=O)/C(=C/C)COC(C)=O)CC1(CO1)C1C(OC(=O)/C(=C/C)CO)C=C(C)C21 (stereo not given)	-41.1%
CCc1ccccc1OCC(O)CO (stereo not given)	-8.85%
Cc1ccc2nc(CN(CCO)CCO)cc(=O)n2c1	26.6%
CCOC(=O)C(C)(C(C)=O)c1nc(=S)[nH]c(=S)[nH]1 (stereo not given)	7.25%
CCCCCCCCCCCCCCCCS(=O)(=O)N/N=C(\c1ccc(C(C)C)cc1)N1CCOCC1	-1.5%
NC(=O)C(=CNC(=S)Nc1ccc(S(=O)(=O)Nc2ccccn2)cc1)C(N)=O	11.3%
CCOC(=O)C1CC(=O)c2cc(OC)c(OC)cc2C1c1ccc(OC)c(OC)c1 (stereo not given)	13.8%
COC(=O)c1cc2cccn2cn1	-27.9%
O=C1c2cc([N+](=O)[O-])cc3cc([N+](=O)[O-])cc(c23)C(=O)N1CCNCCNCCNCCN1C(=O)c2cc([N+](=O)[O-])cc3cc([N+](=O)[O-])cc(c23)C1=O	89% (active)
C1CSCCSCSCCS1	42.4%
CCCCCCCCCCCO/N=C\c1c2c(O)c3c(O)c(C)c4c(c3c1O)C(=O)C(C)(O/C=C\C(OC)C(C)C(OC(C)=O)C(C)C(O)C(C)C(O)C(C)/C=C\C=C(\C)C(=O)N2)O4 (stereo not given)	-5.1%
CC1(C)c2ccccc2C(=O)c2ccccc21	-2.75%
CCC(CC)OCc1ccccc1	0.55%
CCCCCCC(C)(O)C(C)O (stereo not given)	12.2%
CC[N+](C)(CC)c1cccc(OC(=O)N2CCCCC2)c1	-4.75%
S=C1Cc2c(-c3ccccc3)cc(-c3ccc(Cl)cc3)nc2-c2ccccc2N1	6.75%
CCCC(=O)/C=C\c1ccccc1	3.2%
Cc1ccc(S(=O)(=O)NCNS(=O)(=O)c2ccc(C)cc2)cc1	-15.8%
N#C/C(=C\C=C\c1ccccc1)C(N)=O	-51.5%
O=C(C#CP(=O)(O)c1ccccc1)c1ccccc1	-17.6%

Reference: PubChem BioAssay (NCI)
